# Where “and” joins values, the source holds several entries; their conditions need not be identical. Equal values may be shown once. Records with an inconclusive call do not appear. Where a call stands in place of a potency, no number is given. Where a structure was tested more than once in an assay, its records may differ in their call. Calls of active or inactive are those of the source. Unless noted, calls follow the shape of the dose curve; as a rule, active = well fitted curve in the direction sought with a large enough effect; inconclusive = small, poorly fitted or top-dose-only effect, or another doubt; inactive = no such curve, though single readings can be large; an effect the other way counts as inactive or inconclusive.
# Tests used:
# [1] = molecular target: Mitogen-activated protein kinase 10 (Mus musculus) (UniProt Q61831); assay: JNK3 AlphaScreen Assay (AID 530; active = well fitted curve in either direction with a large enough effect, not every such curve was filed as active;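 also: kinase came from lysate of stimulated human HepG2 cells; signal reports phosphorylation of biotinylated GST-cJun 1-79 at Ser73 with 10 µM ATP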)
# Procedure, shortened: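 Activity was read by AlphaScreen after JNK3-containing HepG2 lysate (cytokine pre-activated) phosphorylated biotinylated GST-cJun with 10 uM ATP at room temperature. Phospho-Ser73 cJun antibody with Protein-A acceptor beads provided detection.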
# [2] = Cell Viability - N2a (AID 540); settings: N2a mouse neuroblastoma cell viability; activity change, negative = cytotoxicity: at 92.2 µM (top of the series);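 also: cells exposed to compound for 40 h at 37 °C; nearly all actives have a fitted effect of over 45% in size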; also: potency is read from the fitted curve at half-maximal effect
# Procedure, shortened: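 Cytotoxicity was scored as loss of cellular ATP in N2a cells, a mouse neuroblastoma line. Compounds are applied in a qHTS concentration series for 40 hr at 37 °C.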
# [3] = Cell Viability - NIH 3T3 (AID 541); settings: NIH 3T3 cell viability, qHTS; activity change, negative = cytotoxicity: at 92.2 µM (top of the series);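 also: cells exposed to compound for 40 hours; nearly all actives have a fitted effect of over 25% in size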; also: potency is read from the fitted curve at half-maximal effect
# Procedure, shortened: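 Cells seeded at 1000/well, rested 5 hr at 37 °C, then dosed and incubated 40 hr at 37 °C. CellTiter-Glo added, 20 min room temperature, luminescence read. AC50 by Hill fit.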
# [4] = Cell Viability - H-4-II-E (AID 543);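 also: cells exposed to compound for 40 hours; nearly all actives have a fitted effect of over 35% in size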; also: potency is read from the fitted curve at half-maximal effect
# Procedure, shortened: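 Cells seeded at 1500 per well and rested 5 hr; compounds added; 40 hr incubation at 37 °C; CellTiter-Glo added, 20 min at room temperature; luminescence read. Hill-equation fits gave AC50.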
# [5] = Cell Viability - SH-SY5Y (AID 544);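 also: cells exposed to compound for 40 hours; nearly all actives have a fitted effect of over 55% in size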; also: potency is read from the fitted curve at half-maximal effect
# Procedure, shortened: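 Cells were plated at 1500 per well and allowed 5 hr at 37 °C. Compounds were added across a concentration range and incubated 40 hr at 37 °C. CellTiter-Glo was added for 20 min at room temperature before luminescence reading.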
# [6] = Cell Viability - Mesenchymal (AID 546); settings: mesenchymal cells viability, qHTS; activity change, negative = cytotoxicity: at 91.7 µM (top of the series);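 also: cells exposed to compound for 40 hours before reading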; also: potency is read from the fitted curve at half-maximal effect
# Procedure, shortened: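 Human renal mesenchymal cells (glomerulus-derived), 1000 cells/well, 5 hr 37 °C pre-incubation; compound 40 hr, 37 °C; CellTiter-Glo, 20 min RT; luminescence; AC50 via Hill equation.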
# [7] = Cell Viability - HUV-EC-C (AID 542);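 also: cells exposed to compound for 40 hours; nearly all actives have a fitted effect of over 35% in size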; also: potency is read from the fitted curve at half-maximal effect
# Procedure, shortened: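 Cells were seeded at 1000 per well and incubated 5 hr at 37 °C before compound addition. After 40 hr at 37 °C, CellTiter-Glo reagent was added for 20 min and luminescence read. AC50 values came from Hill-equation modelling.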
# [8] = Cell Viability - Renal Proximal Tubule (AID 545);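 also: cells exposed to compound for 40 hours; nearly all actives have a fitted effect of over 40% in size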; also: potency is read from the fitted curve at half-maximal effect
# Procedure, shortened: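 Primary rat renal proximal tubule cells (1000/well) were treated with compounds for 40 hr at 37 °C in complete medium. Intracellular ATP was measured by CellTiter-Glo luminescence, and AC50 values came from Hill-equation fits of concentration-response data.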
# [9] = molecular target: 3',5'-cyclic-AMP phosphodiesterase 4B (Homo sapiens) (UniProt Q07343); assay: qHTS Assay for Inhibitors of PDE-IV (AID 607; active = well fitted activation curve with a large enough effect in the main read-out, with a control signal flat, not every such curve was filed as active)
# Procedure, shortened: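 HEK293 ACTOne cells with CNG channel (1000/well), endogenous PDE4; membrane potential dye, compounds up to 22.9 uM final. Fluorescence Ex 535/Em 590; RO 20-1724 (100 uM final) as reference.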
# [10] = molecular target: Glucocorticoid receptor (Homo sapiens) (UniProt P04150); assay: GR-EFC Redistribution (AID 451; calls by dose curve; also: potency is read from the fitted curve at half-maximal effect); settings: CHO-K1 GR-EFC translocation, beta-gal luminescence, 2 h
# Procedure, shortened: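 CHO-K1 cells expressing nuclear EA and GR-ED fragments of b-gal; compounds titrated up to 46 uM final, 2 h at 37 C. GR nuclear translocation read as complemented b-gal luminescence after 1 h RT detection.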
# Sequence of Glucocorticoid receptor (Homo sapiens) (P04150 whole entry, looked up, the tested form may be a part): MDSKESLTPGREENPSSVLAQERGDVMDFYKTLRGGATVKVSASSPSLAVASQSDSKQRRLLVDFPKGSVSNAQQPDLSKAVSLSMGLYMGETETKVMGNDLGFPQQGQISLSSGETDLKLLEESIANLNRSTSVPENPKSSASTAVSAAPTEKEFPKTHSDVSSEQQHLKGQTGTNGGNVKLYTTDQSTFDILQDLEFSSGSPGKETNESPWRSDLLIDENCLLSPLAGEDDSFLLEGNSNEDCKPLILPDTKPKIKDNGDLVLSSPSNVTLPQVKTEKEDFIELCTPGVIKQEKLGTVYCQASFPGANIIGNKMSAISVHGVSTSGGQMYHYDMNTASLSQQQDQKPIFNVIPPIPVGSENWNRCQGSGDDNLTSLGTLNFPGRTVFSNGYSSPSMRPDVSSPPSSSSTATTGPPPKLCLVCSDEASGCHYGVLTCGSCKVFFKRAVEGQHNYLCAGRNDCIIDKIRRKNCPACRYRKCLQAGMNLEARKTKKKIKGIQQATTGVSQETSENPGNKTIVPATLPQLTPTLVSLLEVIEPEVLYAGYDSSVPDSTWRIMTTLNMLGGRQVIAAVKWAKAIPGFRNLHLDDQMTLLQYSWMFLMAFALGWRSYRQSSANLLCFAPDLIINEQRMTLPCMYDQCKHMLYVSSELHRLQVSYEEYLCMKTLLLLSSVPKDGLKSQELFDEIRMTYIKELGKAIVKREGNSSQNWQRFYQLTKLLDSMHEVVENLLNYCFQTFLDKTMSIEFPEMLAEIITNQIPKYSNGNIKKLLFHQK
# Sequence of 3',5'-cyclic-AMP phosphodiesterase 4B (Homo sapiens) (Q07343 whole entry, looked up): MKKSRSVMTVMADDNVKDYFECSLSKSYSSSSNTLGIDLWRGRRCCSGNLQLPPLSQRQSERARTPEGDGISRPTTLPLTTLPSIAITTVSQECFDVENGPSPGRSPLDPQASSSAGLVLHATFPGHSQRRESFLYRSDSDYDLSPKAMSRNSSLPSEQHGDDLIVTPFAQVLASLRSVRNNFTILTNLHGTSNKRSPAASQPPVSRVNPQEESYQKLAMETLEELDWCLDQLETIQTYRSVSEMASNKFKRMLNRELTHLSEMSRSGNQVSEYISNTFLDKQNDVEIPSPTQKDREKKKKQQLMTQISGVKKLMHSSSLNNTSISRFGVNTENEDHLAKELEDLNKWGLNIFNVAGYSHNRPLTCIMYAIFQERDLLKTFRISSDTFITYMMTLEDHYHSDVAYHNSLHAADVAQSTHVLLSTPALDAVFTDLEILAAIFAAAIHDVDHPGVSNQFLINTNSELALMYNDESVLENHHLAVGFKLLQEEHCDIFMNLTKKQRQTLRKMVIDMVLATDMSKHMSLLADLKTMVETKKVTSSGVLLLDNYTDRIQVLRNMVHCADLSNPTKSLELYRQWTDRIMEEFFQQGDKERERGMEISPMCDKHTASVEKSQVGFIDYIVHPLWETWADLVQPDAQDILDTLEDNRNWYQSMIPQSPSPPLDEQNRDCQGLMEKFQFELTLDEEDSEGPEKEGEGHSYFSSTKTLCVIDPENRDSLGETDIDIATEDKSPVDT
smiles,measurement,setting,value
Cc1ccc(O)cc1,outcome,[1],inactive
O=C(CCl)c1ccc(Cl)cc1Cl,outcome,[1],inactive
same,Potency,[2],31.6 µM (active)
same,"activity change, negative = cytotoxicity",[3],-145% (active)
same,Potency,[4],10 µM (active)
same,Potency,[5],1.26 µM (active)
same,Potency,[6],31.6 µM (active)
CN(C)C(=S)SSC(=S)N(C)C,outcome,[1],inactive
same,Potency,[2],5.01 µM (active)
same,Potency,[7],15.8 µM (active)
same,Potency,[4],3.98 µM (active)
same,Potency,[5],0.0158 µM (active)
same,Potency,[8],20 µM (active)
same,"activity change, negative = cytotoxicity",[6],-103% (active)
C[C@H](N)[C@H](O)c1ccc(O)c(O)c1,outcome,[1],inactive
same,outcome,[9],inactive
O=C(O)c1nn(Cc2ccc(Cl)cc2Cl)c2ccccc12,Potency,[10],> 46 µM (inactive)
same,outcome,[1],inactive
same,outcome,[9],inactive
COc1ccc(C(=O)N2CCCC2=O)cc1,Potency,[10],> 46 µM (inactive)
same,outcome,[1],inactive
same,outcome,[9],inactive
CC(C)[N+](C)(CCC(C(N)=O)(c1ccccc1)c1ccccc1)C(C)C,Potency,[10],> 20.6 µM (inactive)
same,outcome,[1],inactive
same,outcome,[9],inactive
CCCCCCCCCCCC[N+](C)(C)CCOc1ccccc1,outcome,[1],inactive
same,Potency,[2],7.94 µM (active)
same,"activity change, negative = cytotoxicity",[3],-137% (active)
same,Potency,[7],31.6 µM (active)
same,Potency,[4],39.8 µM (active)
same,Potency,[5],inactive
same,Potency,[8],12.6 µM (active)
same,Potency,[6],25.1 µM (active)
CCC(=O)O[C@H]1CC[C@H]2[C@@H]3CCC4=CC(=O)CC[C@]4(C)[C@H]3CC[C@]12C,Potency,[10],> 20.6 µM (inactive)
same,outcome,[1],inactive
CNC(=O)Oc1cccc2ccccc12,outcome,[1],inactive
same,Potency,[2],inactive
same,Potency,[7],inactive
same,Potency,[4],inactive
same,Potency,[8],inactive
same,Potency,[6],inactive
COP(=O)(OC)OC=C(Cl)Cl,outcome,[1],inactive
same,Potency,[2],inactive
same,Potency,[3],12.6 µM (active)
same,Potency,[7],inactive
same,Potency,[4],inactive
same,Potency,[5],15.8 µM (active)
same,Potency,[8],inactive
same,Potency,[6],inactive
OC(c1ccccc1)(c1ccccc1)C1CCNCC1,Potency,[10],> 20.6 µM (inactive)
same,outcome,[1],inactive
same,outcome,[9],inactive
C[C@@H]1C[C@@H]([C@H](O)CC2CC(=O)NC(=O)C2)C(=O)[C@@H](C)C1,outcome,[1],inactive
same,Potency,[2],0.126 µM (active)
same,Potency,[3],100 nM (active) and 126 nM (active)
same,Potency,[7],0.1 µM (active)
same,Potency,[4],126 nM (active) and 100 nM (active)
same,Potency,[5],63.1 nM (active) and inactive
same,Potency,[6],79.4 nM (active) and 50.1 nM (active)
COc1ccc(CN2CCNCC2)c(OC)c1OC,Potency,[10],> 20.6 µM (inactive)
same,outcome,[1],inactive
same,outcome,[9],inactive
CCCCCCCCC(=O)NCc1ccc(O)c(OC)c1,Potency,[10],> 46 µM (inactive)
same,outcome,[9],inactive
COC(=O)C1=CCCN(C)C1,Potency,[10],> 46 µM (inactive) and > 20.6 µM (inactive)
same,outcome,[1],inactive
same,outcome,[9],inactive
O=C1NCN(c2ccccc2)C12CCN(CCCOc1ccc(F)cc1)CC2,Potency,[10],> 46 µM (inactive)
same,outcome,[1],inactive
Oc1ccc2[nH]cc(CCCCN3CC=C(c4ccccc4)CC3)c2c1,Potency,[10],> 46 µM (inactive)
same,outcome,[9],inactive
CC[n+]1c(-c2ccccc2)c2cc(N)ccc2c2ccc(N)cc21,"activity change, negative = cytotoxicity",[2],-81.5% (active)
same,Potency,[6],31.6 µM (active)
O=C(CCCN1CCC(n2c(=O)[nH]c3ccccc32)CC1)c1ccc(F)cc1,Potency,[10],> 20.6 µM (inactive)
same,outcome,[1],inactive
same,outcome,[9],inactive
c1ccc2nc(N3CCNCC3)ccc2c1,Potency,[10],> 46 µM (inactive) and > 20.6 µM (inactive)
same,outcome,[1],inactive
same,outcome,[9],inactive
Oc1c(Br)cc(Br)cc1Br,outcome,[1],inactive
same,Potency,[2],inactive
same,Potency,[3],inactive
same,Potency,[7],inactive
same,Potency,[4],inactive
same,Potency,[5],inactive
same,Potency,[8],inactive
same,Potency,[6],inactive
NC(=O)CN1CCCC1=O,Potency,[10],> 46 µM (inactive) and > 20.6 µM (inactive)
same,outcome,[1],inactive
same,outcome,[9],inactive
CN1[C@@H]2CC[C@H]1CC(OC(=O)c1cc(Cl)cc(Cl)c1)C2 (stereo partly drawn),Potency,[10],> 46 µM (inactive)
same,outcome,[1],inactive
same,outcome,[9],inactive

# Reference: PubChem BioAssay (NCATS)
